Our source for the relative cell viability values is the supplement of paper PMC4100887.

Structures can show the parent of a compound that is named as a salt. ± gives the standard deviation of the averaged measurements.

One test deals with IMR-90. The experiment in a line: relative cell viability (ATPlite) vs untreated control (fraction); higher = less toxic. As to conditions: 1 µM; 72 h. A general note: In ATP-based viability assays light output follows the ATP content of the culture.
Test [1] concerns K562. Described as above. As to conditions: 1 µM; 72 h.
In test [2] the test system is K562. Briefly: relative cell viability (ATPlite) vs untreated control, with imatinib (fraction); higher = less toxic. The conditions noted are these: 1 µM; 72 h; imatinib 0.125 µM.

Consider `O=C1NC(=O)c2c1c1c3ccccc3[nH]c1n1cncc21` [Isogranulatimide], for which the relative cell viability in the test on IMR-90 was found to be 1.01 ± 0.063; in the test on K562 [1], 0.837 ± 0.077; in the test on K562 [2], 0.773 ± 0.049.
Turning to `Oc1cccc(-c2nc(N3CCOCC3)c3oc4ncccc4c3n2)c1`, the relative cell viability in the test on IMR-90 was determined as 0.958 ± 0.099; in the test with K562 [1] it was 0.741 ± 0.015; in the test with K562 [2], 0.513 ± 0.045.
For `CN1C(=O)C(c2c[nH]c3ccccc23)=C(c2c[nH]c3ccccc23)C1=O` [Bisindolylmaleimide V] the same measures were 0.936 ± 0.091, 0.88 ± 0.053 and 0.77 ± 0.0092.
On to `CCCOc1ccc(/C=C2/SC(=O)NC2=O)cc1` [PIM1/2 Kinase Inhibitor VI], for which the relative cell viability with IMR-90 came to 0.916 ± 0.1; in the test on K562 [1] it was 0.972 ± 0.031; in the test with K562 [2], 0.802 ± 0.029.
For `O=C1Nc2ccc(Br)cc2/C1=C/c1cc2c([nH]1)CCCC2` [VEGF Receptor 2 Kinase Inhibitor II], the values for the relative cell viability with IMR-90, with K562 [1] and with K562 [2] were 0.979 ± 0.059, 0.864 ± 0.081 and 0.782 ± 0.054, respectively.
For `O=c1[nH][nH]c2nnc(-c3c(-c4ccccc4)nn4ccccc34)cc12` [ERK Inhibitor II, Negative control] the same measures were 0.966 ± 0.077, 0.833 ± 0.086 and 0.758 ± 0.019.
Take `C[S+]([O-])c1ccc(-c2nc(-c3ccc(F)cc3)c(-c3ccncc3)[nH]2)cc1` (stereo not drawn): the relative cell viability in the test with IMR-90 came out at 0.994 ± 0.062; with K562 [1] it was 0.921 ± 0.054; in the test with K562 [2] it was 0.751 ± 0.048.
Take `Cn1c2ccccc2c2c3c(c4c5ccccc5n(CCC#N)c4c21)CNC3=O`: the relative cell viability in the test on IMR-90 came to 1.03 ± 0.093; in the test on K562 [1], 0.854 ± 0.1; in the test on K562 [2], 0.739 ± 0.048.
For `NCCNc1ncc(C(N)=O)c(Nc2cccc(C(F)(F)F)c2)n1` [Syk Inhibitor II] the same measures were 0.974 ± 0.079, 0.949 ± 0.058 and 0.773 ± 0.048.
For `COc1cc2ncnc(Nc3cccc(O)c3)c2cc1OC` [WHI-P180, Hydrochloride] the same measures were 0.912 ± 0.092, 0.747 ± 0.073 and 0.366 ± 0.045.
`CCCCc1c(-c2ccc(O)cc2)[nH]c2nccnc12` [Aloisine A, RP107]: the relative cell viability in the test with IMR-90 amounted to 0.913 ± 0.06; with K562 [1], 0.884 ± 0.048; with K562 [2], 0.77 ± 0.032.
For `c1ccc(-c2cnc(Nc3ccc(OCCN4CCCC4)cc3)s2)cc1` [Flt-3 Inhibitor III] the same measures were 0.924 ± 0.052, 0.916 ± 0.065 and 0.797 ± 0.031.
`O=C(c1ccc(Nc2nccc(-c3cc4ccccc4s3)n2)cc1)N1CCC(N2CCCC2)CC1` [IKK Inhibitor VII]: the relative cell viability was 0.972 ± 0.066 in the test on IMR-90, 0.773 ± 0.022 in the test on K562 [1] and 0.632 ± 0.031 with K562 [2].
On the same counts, the results for `O=C1C(Cl)=C(N2C(=O)CCC2=O)C(=O)c2ccccc21` [MEK Inhibitor II] are 1.01 ± 0.11, 0.802 ± 0.089 and 0.653 ± 0.071.
Consider `CS(=O)(=O)c1ccc(-c2nc(-c3ccc(F)cc3)c(-c3ccncc3)[nH]2)cc1`, for which the relative cell viability is 1.03 ± 0.08 in the test on IMR-90, 0.831 ± 0.064 in the test with K562 [1] and 0.703 ± 0.043 with K562 [2].
For `COc1nccc(-c2c(-c3ccc(F)cc3)ncn2C2CCC(O)CC2)n1` (stereo not drawn) the same measures were 0.964 ± 0.038, 0.86 ± 0.11 and 0.794 ± 0.067.
Consider `O=c1c2ccccc2[nH]c(=S)n1CCN1CCC(=C(c2ccc(F)cc2)c2ccc(F)cc2)CC1` [Diacylglycerol Kinase Inhibitor II], for which the relative cell viability with IMR-90 was determined as 0.995 ± 0.097; with K562 [1], 0.867 ± 0.094; with K562 [2], 0.768 ± 0.07.
As to `COc1cc2ncnc(Nc3ccc(Cl)cc3Cl)c2cc1OC` [Ste11 MAPKKK Activation Inhibitor], the relative cell viability with IMR-90 was 0.946 ± 0.13; in the test with K562 [1], 0.802 ± 0.084; with K562 [2], 0.71 ± 0.076.
On the same counts, the results for `COc1cc2c(cc1OC)-c1[nH]nc(Nc3cccc(F)c3)c1C2` [PDGF Receptor Tyrosine Kinase Inhibitor IV] are 0.43 ± 0.07, 0.0468 ± 0.0021 and 0.0404 ± 0.0032.
For `COc1cc(Nc2ncc3ccn(-c4cccc(CCC#N)c4)c3n2)cc(OC)c1OC` [Keratinocyte Differentiation Inducer] the same measures were 1.02 ± 0.058, 0.173 ± 0.21 and 0.459 ± 0.35.
Regarding `Cc1ccc(S(=O)(=O)/C=C/C#N)cc1`, the relative cell viability in the test on IMR-90 is 1.01 ± 0.032; in the test on K562 [1] it was 0.721 ± 0.15; in the test on K562 [2], 0.697 ± 0.14.
For `Cc1ncc2ccccc2c1C#N` [4-Cyano-3-methylisoquinoline] the same measures were 0.955 ± 0.066, 0.917 ± 0.06 and 0.828 ± 0.032.
For `O=C1c2ccccc2-c2nc3nnnn3nc21` [PDK1/Akt/Flt Dual Pathway Inhibitor] the same measures were 0.856 ± 0.069, 0.028 ± 0.0014 and 0.0249 ± 0.0025.
Take `Cc1nc2cc3nc(-c4cccs4)cnc3cc2n1C`: the relative cell viability with IMR-90 amounted to 0.894 ± 0.058; in the test on K562 [1] it was 0.343 ± 0.04; in the test with K562 [2] it was 0.288 ± 0.015.
On the same counts, the results for `O=C1Nc2ccc(Cl)cc2/C1=C/c1cc(Cl)c(O)c(Cl)c1` [PKR Inhibitor, Negative Control] are 0.968 ± 0.089, 0.848 ± 0.072 and 0.721 ± 0.058.
As to `O=C1NCCc2[nH]c(-c3ccnc(-c4cnc5ccccc5c4)c3)cc21` [MK-2 Inhibitor III], the relative cell viability in the test on IMR-90 stood at 0.884 ± 0.11; in the test with K562 [1], 0.837 ± 0.085; in the test with K562 [2], 0.709 ± 0.057.
For `Cn1sc(=O)n(Cc2ccccc2)c1=O` [GSK-3b Inhibitor I] the same measures were 0.98 ± 0.13, 0.793 ± 0.027 and 0.704 ± 0.031.
On the same counts, the results for `N#Cc1c(NC(=O)c2cccc3ccccc23)sc2c1CCCC2` [JNK Inhibitor IX] are 0.97 ± 0.044, 0.143 ± 0.058 and 0.101 ± 0.04.
On the same counts, the results for `O=C(Nc1cc(Cl)cc2c1[nH]c1cnccc12)c1cccnc1` [IKK Inhibitor X] are 0.946 ± 0.061, 0.896 ± 0.069 and 0.804 ± 0.023.
On to `CN(C)CCCn1cc(C2=C(c3c[nH]c4ccccc34)C(=O)NC2=O)c2ccccc21` [Bisindolylmaleimide I], for which the relative cell viability with IMR-90 was found to be 0.895 ± 0.12; in the test on K562 [1] it was 0.169 ± 0.052; with K562 [2] it was 0.137 ± 0.042.
On the same counts, the results for `COc1ccc(OC)c2c(=S)c3ccccc3[nH]c12` are 0.981 ± 0.051, 0.927 ± 0.054 and 0.795 ± 0.041.
On the same counts, the results for `NC(=O)Nc1sc(-c2ccccc2)cc1C(N)=O` [IKK-2 Inhibitor VI] are 0.942 ± 0.1, 0.861 ± 0.097 and 0.695 ± 0.056.
For `Cc1nc(-c2ccccc2)c(-c2ccncc2)o1` the same measures were 1.02 ± 0.093, 0.835 ± 0.077 and 0.649 ± 0.16.
With `COc1ccc2c(c1)c(C1=C(c3c[nH]c4ccccc34)C(=O)NC1=O)cn2CCCN(C)C`, the relative cell viability in the test on IMR-90 came to 0.969 ± 0.082; in the test on K562 [1], 0.872 ± 0.06; in the test on K562 [2], 0.755 ± 0.051.
On the same counts, the results for `O=C(O)C=Cc1cc(Br)c(Br)c(Br)c1Br` [Casein Kinase II Inhibitor III, TBCA] are 0.889 ± 0.14, 0.988 ± 0.082 and 0.836 ± 0.044.
As for `CSc1nc(-c2ccnc(NC(C)c3ccccc3)c2)c(-c2ccc(F)cc2)[nH]1` (stereo not drawn) [p38 MAP Kinase Inhibitor III], the relative cell viability in the test with IMR-90 was 1.03 ± 0.072; in the test on K562 [1], 0.909 ± 0.024; with K562 [2], 0.735 ± 0.038.
